Laboratory results reported in the supplement of paper PMC10498489.
Hit rate of the full screen: of about 2,300 compounds, about 330 (14%) showed activity.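 Rule for the calls: active = median modified Z-score above 1.96; inactive = 1.96 or below.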 These entries were drawn from the full list.

Each compound was assayed on HepG2 Srxn1-GFP reporter cells (+30 nM CDDO-Me) (assay: Srxn1-GFP intensity median modified Z-score relative to plate median; higher = stronger NRF2 / oxidative stress reporter activation, active = hit call of the paper). Conditions: 10 µM; exposure time: 24h.
Method in brief: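 The modified Z-score of GFP intensity was computed per plate, and the median over replicates is reported. HepG2 Srxn1-GFP BAC reporter cells in three replicate plates were treated for 24 h with compound at 10 μM plus an NRF2 activator at 30 nM (≤0.1% DMSO). Per-cell cytoplasmic GFP came from confocal images, excluding those with under 100 cells, and scaling used 1.4826 × median absolute deviation.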

| Compound | Srxn1-GFP intensity median modified Z-score |
| --- | --- |
| CC[C@]1(O)CC2CN(CCc3c([nH]c4ccccc34)[C@@](C(=O)OC)(c3cc4c(cc3OC)N(C=O)[C@H]3[C@@](O)(C(=O)OC)[C@H](OC(C)=O)[C@]5(CC)C=CCN6CC[C@]43[C@@H]65)C2)C1 (stereo partly drawn) [euspeclibcmpd836] | 27.5 (active) |
| CCC(C)C(=O)O[C@H]1C[C@@H](C)C=C2C=C[C@H](C)[C@H](CC[C@@H]3C[C@@H](O)CC(=O)O3)[C@H]21 (stereo partly drawn) [euspeclibcmpd875] | -0.147 (inactive) |
| COc1cccc(-c2cc(=O)c3ccc(OC)cc3o2)c1 [euspeclibcmpd2098] | 1.56 (inactive) |
| CCOc1ccc(C(=O)c2ccc(O)c(O)c2O)cc1 [euspeclibcmpd1369] | 0.486 (inactive) |
| CN1C/C(=C/c2cccs2)C(=O)/C(=C/c2cccs2)C1 | 1.25 (inactive) |
| C[C@]12CCC3c4ccc(OS(=O)(=O)O)cc4CCC3C1CC[C@H]2O (stereo partly drawn) [euspeclibcmpd2359] | 0.435 (inactive) |
| CCCOc1ccccc1-c1nc(=O)c2[nH]nnc2[nH]1 [euspeclibcmpd2036] | -0.165 (inactive) |
| CN=C(NC#N)NCCSCc1[nH]cnc1C [euspeclibcmpd338] | 3.04 (active) |
| COc1ccc(-c2cc(=O)c3c(O)c(OC)c(O[C@H]4O[C@H](CO[C@@H]5O[C@@H](C)[C@H](O)[C@@H](O)[C@H]5O)[C@@H](O)[C@H](O)[C@H]4O)cc3o2)cc1 [euspeclibcmpd1421] | -0.512 (inactive) |
| CNC(CC(=O)O)C(=O)O (stereo not drawn) [euspeclibcmpd1746] | -0.42 (inactive) |
| CCc1c(C)cn(C(=O)NCCc2ccc(S(=O)(=O)NC(=O)N[C@H]3CC[C@H](C)CC3)cc2)c1O [euspeclibcmpd697] | -0.793 (inactive) |
| CN(C)[C@@H]1C(O)=C(C(N)=O)C(=O)[C@@]2(O)C(O)c3c(c(O)c4c(Cl)ccc(O)c4c3O)C[C@@H]12 (stereo partly drawn) [euspeclibcmpd85] | -0.132 (inactive) |
| OC[C@H]1O[C@H](Oc2cc(O)cc(C=Cc3ccc(O)cc3)c2)[C@H](O)[C@@H](O)[C@@H]1O [euspeclibcmpd1401] | -0.514 (inactive) |
| OC[C@@H](O)[C@H](O)[C@@H](O)[C@H](O)CO [euspeclibcmpd2232] | 0.317 (inactive) |
| Cc1n[nH]c(=NS(=O)(=O)c2ccc(N)cc2)s1 [euspeclibcmpd277] | -0.64 (inactive) |
| O=C1C=Cc2c(c(O)c3ccccc3c2O)C1=O [euspeclibcmpd1683] | 0.752 (inactive) |
| COc1ccc(C(=O)c2ccc(O)cc2)c(O)c1O [euspeclibcmpd1507] | -0.213 (inactive) |
| O=c1c(O)c(-c2ccc(O)c(O)c2)oc2cc(O)cc(O)c12 | 0.376 (inactive) |
| Cc1cc(O)c2c(O)c3c(O)cccc3cc2c1 [euspeclibcmpd2068] | 2.58 (active) |
| C[C@H]1O[C@H](OC[C@@H]2O[C@H](Oc3c(-c4ccc(OCCO)c(OCCO)c4)oc4cc(OCCO)cc(O)c4c3=O)[C@@H](O)[C@H](O)[C@H]2O)[C@@H](O)[C@@H](O)[C@@H]1O [euspeclibcmpd1205] | -0.542 (inactive) |
| CCOC(=O)O[C@]1(C(=O)COC(=O)CC)CCC2C3CC=C4CC(=O)C=C[C@]4(C)C3[C@@H](O)C[C@@]21C (stereo partly drawn) [euspeclibcmpd1145] | -0.25 (inactive) |
| Cc1cc(-n2c(=O)[nH]c(=O)n(C)c2=O)ccc1Oc1ccc(SC(F)(F)F)cc1 [euspeclibcmpd839] | 2.22 (active) |
| OC(COC(c1ccccc1)c1ccccc1)CN1CCN(/C=C/Cc2ccccc2)CC1 (stereo not drawn) | 0.401 (inactive) |
| COc1cc([C@@H]2c3cc4c(cc3C(OC3O[C@@H]5COC(C)O[C@H]5[C@H](O)[C@H]3O)C3COC(=O)C32)OCO4)cc(OC)c1O (stereo partly drawn) [euspeclibcmpd356] | 2.43 (active) |

| Compound | Srxn1-GFP intensity median modified Z-score |
| --- | --- |
| COc1ccc2c(c1)OC[C@@H](Cc1ccc(OC)c(OC)c1)[C@@H]2O [euspeclibcmpd2183] | 1.04 (inactive) |
| CON=C(C(=O)N[C@@H]1C(=O)N2C(C(=O)O)=C(COC(C)=O)CS[C@H]12)c1csc(=N)[nH]1 [euspeclibcmpd2262] | -0.173 (inactive) |
| CC(C)=CCOc1ccc2c(=O)c(-c3ccccc3)coc2c1 | 0.352 (inactive) |
| Cc1cc(O)c2c(c1)C(=O)c1cc(O)cc(O)c1C2=O [euspeclibcmpd1604] | 0.573 (inactive) |
| S=c1[nH]c2ccccc2s1 [euspeclibcmpd1954] | -0.455 (inactive) |
| C#C[C@]1(O)CCC2C3CCc4cc(OC5CCCC5)ccc4C3CC[C@@]21C (stereo partly drawn) [euspeclibcmpd466] | 0.485 (inactive) |
| CO[C@@H]1[C@@H](O[C@@H]2O[C@H](C)[C@@H](O[C@H]3C[C@@](C)(O)[C@H](O)[C@H](C)O3)[C@H](N(C)C)[C@H]2O)[C@@H](CC=O)C[C@@H](C)[C@@H](O[C@H]2CC[C@H](N(C)C)[C@@H](C)O2)/C=C/C=C/C[C@H](C)OC(=O)C[C@H]1O [euspeclibcmpd581] | 0.0936 (inactive) |
| CC(C)=CCCC(C)[C@@H]1CC[C@]2(C)C3=C(CC[C@@]12C)C1(C)CC[C@H](O)C(C)(C)C1CC3 (stereo partly drawn) [euspeclibcmpd2235] | 2.85 (active) |
| CC1=CC(=O)c2ccccc2C1=O [euspeclibcmpd446] | 5.02 (active) |
| CC1CN(c2c(F)c(N)c3c(=O)c(C(=O)O)cn(C4CC4)c3c2F)C[C@H](C)N1 (stereo partly drawn) [euspeclibcmpd471] | -0.142 (inactive) |
| Cc1noc(C)c1S(=O)(=O)N1CCN(C(=O)C2=COCCO2)CC1 | 1.2 (inactive) |
| NCCc1cc[nH]n1 [euspeclibcmpd614] | 1.24 (inactive) |
| Nc1cc(-c2ccncc2)c[nH]c1=O [euspeclibcmpd524] | -0.435 (inactive) |
| O=C1/C(=C\c2cccs2)CC/C1=C\c1cccs1 | 2.51 (active) |
| O=S1(=O)CCC(N(C2CC2)S(=O)(=O)c2ccc(F)c(Cl)c2)C1 (stereo not drawn) | 1.31 (inactive) |
| O=C(O)C1O[C@@H](Oc2cc3oc(-c4ccccc4)cc(=O)c3c(O)c2O)[C@H](O)[C@@H](O)[C@@H]1O (stereo partly drawn) [euspeclibcmpd2123] | -0.648 (inactive) |
| O=C1C=CC(=C(c2ccc(O)cc2)c2ccc(O)cc2)C=C1 [euspeclibcmpd1770] | 19.5 (active) |
| O=c1[nH]cnc2c1ncn2C1O[C@H](CO)[C@@H](O)[C@H]1O (stereo partly drawn) [euspeclibcmpd1256] | -0.544 (inactive) |
| N=c1ccn(C2CSC(CO)O2)c(=O)[nH]1 (stereo not drawn) [euspeclibcmpd613] | -0.762 (inactive) |
| O=c1cc(-c2ccccc2)oc2c(O)c(O)ccc12 [euspeclibcmpd2237] | 4.14 (active) |
| OCc1c[nH]c2ccccc12 [euspeclibcmpd1454] | 0.00439 (inactive) |
| CC(=O)NC(CCC(N)=O)C(=O)O (stereo not drawn) [euspeclibcmpd1028] | -0.425 (inactive) |
| COc1ccc(/C=C/C(=O)O)cc1OC [euspeclibcmpd2368] | -0.475 (inactive) |
| C#CCCCCCCCCCCCC(O)CC(O)COC(C)=O (stereo not drawn) [euspeclibcmpd1372] | 3.35 (active) |
